# Results taken from PubChem BioAssay AID1347416 (National Center for Advancing Translational Sciences (NCATS), 2020).
# Screen size: about 4,100 compounds; about 1,600 (39%) were called active. Inconclusive results (about 25%) are left out. This is one part of the list. A number with no mark means an inactive call. Calls come from the whole dose curve; as a rule, active = well fitted inhibition curve with a large enough effect; inconclusive = small, poorly fitted or top-dose-only effect; inactive = no such curve, though single readings can be large or run the other way.
# Assay: qHTS Validation assay for Inhibitors of Plasmodium falciparum Dd2 growth in vitro; note: nearly all actives have a fitted effect of over 70% in size
# Settings: P. falciparum Dd2 in RBCs, SYBR Green growth, 72 h; series mostly up to 28.7 µM; activity change, negative = inhibition: at the top concentration
# Text: Malaria, a parasitic disease spread to humans through the bite of a Plasmodium infected Anopheles mosquito, continues to be a global health burden affecting millions of people, with an estimated 228 million cases and 405,000 deaths in 2018. Concerns about safety and limitations of current antimalarial treatments strongly emphasize the need to develop new therapeutic options. The scarce number of chemotypes and validated drug targets with efficacy against the liver stage, have hindered development of new antimalarials. To address this, a chemoprophylactic drug discovery effort was conducted through a combined phenotypic high-throughput asexual blood stage and liver stage screen, providing a robust foundation to identify liver-stage active lead chemotypes. Compounds were initially screened against Plasmodium falciparum Dd2 strain parasites using a in vitro SYBRGreen-1 based 72 hr proliferation assay to identify novel chemotypes to advance to liver stage assays. NIH/NCATS Early Translation Branch Assay Submitter (PI): Anton Simeonov Ph.D.
# […] Assay Protocol: PROTOCOL TABLE (as described by Inglese et al., 2007) SEQUENCE No. (e.g., 1, 2, 3, etc.); PARAMETER (e.g., Cells, Incubation, Reagent, etc.); VALUE; DESCRIPTION SEQUENCE, Parameter, Description 1; Reagent; 3 uL complete malaria growth medium, 1536 TC treated Black clear bottom plate 2; Controls; 23 nL positive control artesunate (300 nM final) to column 1; Neutral control DMSO to columns 2-4 3; Compound; 23 nL of compounds in dose response concentration (29 uM to 0.5 nM final) 4; Reagent; 5 uL malaria infected red blood cells (2.5% hematocrit final, 0.3% parasitemia 5; Time; 72 hours at 37C (5% O2, 5% CO2, 90% N2; 95% Rh) 6; Reagent; 2 uL lysis buffer/SYBRGreen-1, 25 sec shake immediately following dispense 7; Time; ~16 hours at 37C (5% O2, 5% CO2, 90% N2; 95% Rh) 8; Detector; EnVision (PerkinElmer) bottom read at 485/14nm excitation and 535/25 nm emission NOTES (numbers refer to sequence above): 1; Complete Malaria Growth Media: 1X RPMI-1640 w/L-glutamine, 5.5g/L Albumax II, 367 uM Hypoxanthine, 25 mM HEPES, 0.25% Sodium Bicarbonate, 35 uM Gentamicin sulfate 2; Controls were added using the Kalypsis Pintool (Wako USA) equipped with 1536 pinhead 3; Compounds were added in a 7-point, titration with a high final concentration of 29 uM by Pintool from seven inter-plate titrations of library plates and two DMSO control plates at the beginning and end (see Yasgar et al., 2008). 4; Red blood cells infected with Plasmodium falciparum Dd2 parasites were used. 6; Lysis buffer: 20 mM Tris-HCl, 10 mM EDTA, 0.16% Saponin, 1.6% Triton-X, 10X SYBR Green. REFERENCE: Inglese J, Shamu CE, Guy RK. 2007. Reporting data from high-throughput screening of small-molecule libraries. Nat Chem Biol. doi:10.1038/nchembio0807-438 Yasgar A, Shinn P, Jadhav A, Auld D, Michael S, Zheng W, Austin CP, Inglese J, Simeonov A. 2008. Compound Management for Quantitative High-Throughput Screening. J Lab Autom 13:79-89. doi:10.1016/j.jala.2007.12.004
# % is set by controls: 0 for no effect and ±100 for the full control effect; potency is the fitted concentration of half-maximal effect.
Structure (SMILES),"activity change, negative = inhibition",Potency
CCc1nc2c(c(-c3ccc(O)cc3)n1)CCN(Cc1ccc(OC)cc1)CC2,–,6.68 µM (active)
CCOc1ccc(CC(=O)N2CCC[C@H]2c2nc(-c3ccc(C)cc3)no2)cc1,22.8%,–
CC(OC(=O)CCc1cc(C(C)(C)C)c(O)c(C(C)(C)C)c1)C(=O)NC1CC1 (stereo not given),–,4.73 µM (active)
O=C(NC1CCN(c2cc(-c3cccs3)[nH]n2)C1)c1cccs1 (stereo not given),-18.2%,–
O=C(c1cccs1)N1CCCCCC1CN1CCCC1 (stereo not given),–,10.6 µM (active)
COc1cc(C)ccc1OCCSc1nc2ccc(NC(=O)c3ccc(F)cc3)cc2s1,–,10.6 µM (active)
O=C(CCC1CCCC1)N1CC(c2nnc(-c3ccncc3)o2)C2(CCOCC2)C1 (stereo not given),10.2%,–
COc1ccc(N(CC(=O)NCc2ccccc2)C(=O)CCC(=O)Nc2cc(C)ccn2)c(OC)c1,–,10.6 µM (active)
COc1ccc(-c2cn(CCc3c[nH]c4ccccc34)nn2)cc1,15%,–
COc1ccccc1N(CC(=O)Nc1cc(C)cc(C)c1)S(C)(=O)=O,20.6%,–
COC(CSc1nc(N)c2c3c(sc2n1)CN(C)CC3)OC,3.33%,–
COc1ccc(N2CCN(C(=O)CSc3nc(-c4ccc(C(C)C)cc4)no3)CC2)cc1,–,0.531 µM (active)
Cc1ccc(CN2CCC(CNC(=O)c3cnn(-c4ccc(C)cc4)c3C3CCN(C(=O)OC(C)(C)C)CC3)CC2)cc1,–,8.41 µM (active)
COc1ccc2nc(N(Cc3cccnc3)C(=O)CCc3ccccc3)sc2c1,–,6.68 µM (active)
Cc1ccc2oc(=O)n(CCOc3ccccc3C)c2c1,–,4.73 µM (active)
Cc1ccc(-c2cc(C(F)F)n3ncc(C(=O)Nc4ccc(S(=O)(=O)Nc5ccccc5C)cc4)c3n2)cc1,74.9%,–
CCOC(=O)c1c(S(=O)(=O)N2CCC(C(=O)Nc3ccc(OCC)cc3)CC2)c(C)n(C)c1C,0%,–
COc1ccc(C2c3ccc(O)cc3Oc3ncn4nc(-c5ccncc5)nc4c32)cc1OC (stereo not given),–,15 µM (active)
COCCOCC1(CNC(=O)c2cnccn2)C[C@@H](O)[C@@H](O)C1 (stereo not given in full),54.4% [at 43.1 µM],–
Cc1[nH]cnc1CSCCn1ccnc1-c1nccn1C,2.48%,–
Cc1ccsc1C(=O)Nc1cccc(-c2nnc3n2CCCC3)c1,-10.3%,–
O=C(Nc1ccccc1OCc1cc(=O)n2ccccc2n1)Nc1ccccc1C(F)(F)F,64.6%,–
CC(=O)N1C[C@@H]2CCCN3CCC[C@@H]([C@H]23)[C@H]1CCCC(=O)Nc1ccccc1,-1.67%,–
CN1CC2(CCN(S(=O)(=O)c3ccc(C#N)cc3)CC2)CC1C(=O)N1CCOCC1 (stereo not given),1.39%,–
COc1cc2c(cc1OC)CN(C(=O)c1cccs1)CC2,-20.1%,–

Structure (SMILES),"activity change, negative = inhibition",Potency
Cc1ccccc1CN1CCc2nc(C(=O)NCCOc3ccccc3)oc2CC1,21.9% [at 43.1 µM],–
CCN1C(=O)C2CC3(CCN(C(=O)CCc4nc5ccccc5[nH]4)CC3)CN2C1=O (stereo not given),13.2%,–
COc1cncc(Nc2cnc3ccc(-c4ccc(F)cc4)nn23)c1,–,3.06 µM (active)
CCCN1C(=O)Cc2cc(C(=O)NCc3ccc(C)c(C)c3)ccc21,-22.2%,–
COc1ccc2c(c1)c(=O)c(S(=O)(=O)c1ccc(F)cc1)cn2CC(=O)Nc1ccc(C)cc1C,32.9%,–
O=C(NCc1ccc(F)cc1)c1c2c(nc3ccccc13)C(=O)N(C1CCCCC1)C2,0%,–
COc1ccc(C(=O)N2CCOCC3(CN(Cc4ccccc4)C3)C2)c(OC)n1,-10.6% [at 43.1 µM],–
CCc1c(C)c(C#N)c2nc3ccccc3n2c1NCC1CCCO1 (stereo not given),–,2.99 µM (active)
Cc1ccc2nc(-c3ccccc3O)c(Nc3ccccc3C)n2c1,–,2.37 µM (active)
Cc1sc2ncnc(NCC3(N4CCOCC4)CCCCC3)c2c1C,-18.8%,–
O=S(=O)(c1ccc(F)cc1)N1CCN(C(=S)NCC2CCCO2)CC1 (stereo not given),–,6.68 µM (active)
CCCOc1cccc(C2c3c(oc4ccc(F)cc4c3=O)C(=O)N2Cc2ccc3c(c2)OCO3)c1 (stereo not given),2.36%,–
O=C(Cc1cccs1)NC1CCN(c2cc(C(F)(F)F)ncn2)CC1,10%,–
CCc1noc(-c2nc(-c3ccc(OC)c(OC)c3)no2)n1,28.2%,–
COc1ccc(-c2cc3c(=O)n(CCNC(=O)c4ccc(OC)c(OC)c4)ccn3n2)cc1,-16.9%,–
Cc1c(O)c(CN2CCCCC2)cc2c1oc(=O)c1ccccc12,–,0.75 µM (active)
O=C(COc1ccc(F)cc1)N1CCC(c2noc(-c3ccncc3)n2)C1 (stereo not given),-28.6%,–
CCCc1noc(-c2cn(C3CCN(C(=O)Cc4cccc(F)c4)CC3)nn2)n1,-15.8%,–
O=C(NC1=C(Nc2ccc(F)cc2)C(=O)c2ccccc2C1=O)c1ccc(Cl)cc1,–,0.842 µM (active)
COc1ccc(CNC[C@H]2O[C@H](Cc3cc(-c4ccc(OC)cc4)on3)CC[C@@H]2O)cc1,–,10.6 µM (active)
CCOc1ccc(NC(=O)c2oc3ccccc3c2NC(=O)c2cc(C)cc(C)c2)cc1,-26.5%,–
CN1CCc2c(sc3c2C(=O)NC(c2ccc(C(C)(C)C)cc2)N3)C1 (stereo not given),26.9%,–
COc1cc(NC(=O)c2cc([N+](=O)[O-])ccc2NC(=O)CNC2CCCCC2C)cc(OC)c1 (stereo not given),–,5.96 µM (active)
CCC(=O)N1CCc2cc(Br)cc(S(=O)(=O)C3(C(=O)OC)CC3)c21,–,3.76 µM (active)
CCC(C)(C)n1nnnc1C(c1cc2cccc(C)c2[nH]c1=O)N1CCN(C(=O)c2ccco2)CC1 (stereo not given),–,6.68 µM (active)
